Data as given in PubChem BioAssay AID2289 (National Center for Advancing Translational Sciences (NCATS), 2010).
The whole screen tested about 340,000 compounds, of which about 3,300 (0.97%) were called active. About 9% were inconclusive and are not listed. Calls come from the whole dose curve; as a rule, active = well fitted inhibition curve with a large enough effect; inconclusive = small, poorly fitted or top-dose-only effect, or effect the other way; inactive = flat fitted curve, though single readings scatter. The list shows a part of the results.
Potency is the fitted concentration of half-maximal effect.

Assay: qHTS Assay for Modulators of miRNAs and/or Inhibitors of miR-21; note: nearly all actives have a fitted effect of over 55% in size
Settings: HeLa miR-21-FLuc reporter, luciferase luminescence, 48 h; actives lower the signal
How it was run: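 HeLa miR-21-FLuc reporter line, endogenous miR-21; 2000 cells/well in DMEM/10% FBS; compound titration up to ~40uM final, 48 h, 37 degree Celsius; luciferase detection reagent, 15 min lysis, CCD luminescence.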
With `Cc1cc(/C=C(\C#N)C(=O)Nc2ccccc2)c(C)n1-c1cccnc1` the Potency was 1.65 µM (active).
In the case of `CCCOc1ccccc1/C=C(\C#N)C(=O)Nc1cccnc1`, the Potency is reported as 8.26 µM (active).
In the case of `COC(=O)c1ccc(COc2ccccc2/C=C(\C#N)C(=O)Nc2ccc(C)cc2)cc1`, the Potency is reported as 7.36 µM (active).
For `COc1ccc(N=Nc2c(C)n[nH]c2C)cc1`, the Potency was 10.4 µM (active).
With `COc1ccc(N=Nc2c(C)[nH][nH]c2=O)cc1` the Potency was 10.4 µM (active).
For `CCOC(=O)c1ccc2[nH]c3c(c2c1)CCCC3NC=O` (stereo unspecified), the Potency was 16.5 µM (active).
With `O=C(Cc1ccccc1F)Nc1ccc2c(c1)CCC2` the Potency was 3.29 µM (active).
With `O=C(Cc1ccc2c(c1)CCCC2)Nc1ccc2ccccc2c1` the Potency was 13.1 µM (active).
With `O=C(Cc1ccccc1F)Nc1ccc(SC(F)F)cc1` the Potency was 2.07 µM (active).
In the case of `COc1ccc2c(c1OC)C(=O)OC2Nc1nc(-c2cc3cc(Br)ccc3oc2=O)cs1` (stereo unspecified), the Potency is reported as 5.85 µM (active).
With `Cc1cc(C(=O)CSc2ncccn2)c(C)n1-c1cccc(F)c1` the Potency was 0.736 µM (active).
In the case of `COc1cc(O)c2c(=O)c3c(OC)c(O)ccc3oc2c1`, the Potency is reported as 13.1 µM (active).
For `COc1ccc(C(=O)Cn2c(=N)n(C)c3ccccc32)cc1`, the Potency was 0.736 µM (active).
For `CCn1c(=N)n(CC(=O)c2ccc(Cl)c(Cl)c2)c2ccccc21`, the Potency was 6.56 µM (active).
In the case of `COc1ccc(C2NN=C(c3ccc(C)cc3)S2)cc1` (stereo unspecified), the Potency is reported as 1.17 µM (active).
With `CCOc1cc(C2NN=C(c3ccc(C)cc3)S2)ccc1O` (stereo unspecified) the Potency was 4.65 µM (active).
For `N#C/C(=N\Nc1ccc(Br)cc1)C(=N)N1CCOCC1`, the Potency was 7.36 µM (active).
For `N#C/C(=N\Nc1ccc(Cl)cc1)C(=N)N1CCCCCC1`, the Potency was 0.585 µM (active).
For `Cc1ccc(N/N=C(\C#N)C(=N)N2CCCCC2)cc1`, the Potency was 0.521 µM (active).
With `CCN(CC)C(=N)/C(C#N)=N/Nc1ccc(C)cc1` the Potency was 3.29 µM (active).
For `Cc1ccc(N/N=C(\C#N)C(=N)N2CCOCC2)cc1`, the Potency was 10.4 µM (active).
In the case of `N#C/C(=N\Nc1ccccc1)C(=N)N1CCCCCC1`, the Potency is reported as 2.07 µM (active).
In the case of `COc1ccc(N/N=C(\C#N)C(=N)N2CCCCC2)cc1`, the Potency is reported as 4.65 µM (active).
With `N#C/C(=N\Nc1ccccc1F)C(=N)N1CCCCC1` the Potency was 1.65 µM (active).
For `CCN=c1scc(-c2ccco2)n1/N=C/c1ccc(O)cc1`, the Potency was 4.14 µM (active).
With `O=[N+]([O-])c1ccccc1OCc1nc(-c2cccs2)no1` the Potency was 2.61 µM (active).
With `Fc1ccc(OCc2nc(-c3cccs3)no2)cc1` the Potency was 6.56 µM (active).
In the case of `c1ccc(OCc2nc(-c3cccs3)no2)cc1`, the Potency is reported as 13.1 µM (active).
With `Cc1ccc2oc(-c3ccccc3)nc2c1` the Potency was 6.56 µM (active).
In the case of `COc1ccc(-c2nc3cc([N+](=O)[O-])ccc3o2)cc1`, the Potency is reported as 0.293 µM (active).
In the case of `COc1cc(OC)cc(-c2nc3cc(C)ccc3o2)c1`, the Potency is reported as 1.65 µM (active).
